Source: the supplement of paper PMC5919970
Structures can show the parent of a compound that is named as a salt. The full ranking holds about 2,000 compounds; the median of “fractional viability relative to vehicle” is about 0.91, and the lowest 2% start at about 0.045. The sample holds the lowest values, similar compounds and a random draw of the others, so the mix is not that of the screen.

System: TYKNU
Test: fractional viability relative to vehicle; TYKNU is a high-grade serous ovarian cancer line; higher = less growth inhibition
Conditions: 72 h
Procedure, shortened: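 TYKNU control cells or lentiCRISPRv2 knockout derivatives were seeded at 500 cells per well into drug-stamped 384-well plates holding a ~2100-compound library at 2 or 10 μM, in duplicate. Cells were grown at 37 °C in 5% CO2 in RPMI 1640 with 10% FBS, and drug treatment lasted 72 h. Viability was read by Cell Titer Glo luminescence. Duplicate treatment wells were averaged and normalised to duplicate control wells from the same plate position.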

[1] = 2uM, genotype: DNM1L knockout (sgDNM1L #1)
[2] = 2uM, genotype: sgCTRLA1 (non-targeting control)
[3] = 10uM, genotype: DNM1L knockout (sgDNM1L #1)
[4] = 10uM, genotype: sgCTRLA1 (non-targeting control)

Compound | fractional viability [1] | fractional viability [2] | fractional viability [3] | fractional viability [4]
NCCCCCNCC12CC3CC(CC(C3)C1)C2 [IEM 1754 dihydrobroMide] | 0.967 | 0.972 | 0.91 | 0.898
CC(=O)Oc1cc2c(s1)CCN(C(C(=O)C1CC1)c1ccccc1F)C2 (stereo not drawn) [Prasugrel] | 1.14 | 1.21 | 0.897 | 1.08
C[C@@H]1COCCN1c1cc(C2([S@](C)(=N)=O)CC2)nc(-c2cc[nH]c3nccc2-3)n1 | 0.189 | 0.127 | 0.136 | 0.0834
CCCCCCCCCCCCCCCCn1cc[n+](Cc2ccccc2)c1C | 0.134 | 0.104 | 0.0139 | 0.00629
Cc1nn(C)c(COc2ccc(N3CCN(S(=O)(=O)N(C)C)CC3)cc2)c1-c1cccc2c(CCCOc3cccc4ccccc34)c(C(=O)O)n(CCN3CCOCC3)c12 | 0.762 | 0.94 | 0.644 | 0.518
C[C@@H](Oc1cc(-c2cnn(C3CCNCC3)c2)cnc1N)c1c(Cl)ccc(F)c1Cl | 0.669 | 0.73 | 0.128 | 0.126
CC[C@H]1[C@@H](O)[C@@H]2[C@H](CC[C@]3(C)[C@@H]([C@H](C)CCC(=O)O)CC[C@@H]23)[C@@]2(C)CC[C@@H](O)C[C@@H]12 [Obeticholic Acid] | 0.846 | 0.891 | 0.952 | 0.807
CC(C)(C)C(=O)C(Oc1ccc(Cl)cc1)n1ccnc1 (stereo not drawn) [Climbazole] | 0.805 | 1.06 | 0.641 | 0.924
CC(C)(C)c1cc(C(=O)C(C#N)=NNc2cccc(Cl)c2)no1 | 0.783 | 0.936 | 0.57 | 0.583
COc1cc2c(cc1OC)CN(CCc1ccc(NC(=O)c3cc(OC)c(OC)cc3NC(=O)c3cnc4ccccc4c3)cc1)CC2 [Tariquidar] | 0.769 | 1.05 | 0.158 | 0.555
CCc1ccc(OCc2ccccc2C(=O)Nc2ccc3nc(C)cc(N)c3c2)cc1 | 0.117 | 0.166 | 0.0139 | 0.00672
CCCC(=O)Nc1cccc(NC(=O)c2ccccc2Br)c1 | 1.11 | 1.19 | 0.939 | 1.21
Cn1c(=O)cc(N2CCC[C@@H](N)C2)n(Cc2ccccc2C#N)c1=O [Alogliptin] | 0.928 | 0.995 | 0.894 | 1.03
Cc1ncc([N+](=O)[O-])n1CC(O)CCl (stereo not drawn) [Ornidazole] | 1.42 | 1.24 | 1.25 | 1.37
NC(=O)N/N=C/c1ccc([N+](=O)[O-])o1 [Nitrofural] | 1.34 | 1.13 | 1.26 | 1.2
CCOC(=O)c1ccc(N2NC(=O)C(=Cc3ccc([N+](=O)[O-])o3)C2=O)cc1 | 0.944 | 1.26 | 0.872 | 1.02
O=C(N/N=C/c1ccc([N+](=O)[O-])o1)c1ccc(O)cc1 [Nifuroxazide] | 0.378 | 1.1 | 0.0463 | 0.0163
CN(C)c1ccc(C(=C2C=CC(=[N+](C)C)C=C2)c2ccc(N(C)C)cc2)cc1 [Crystal Violet] | 0.133 | 0.121 | 0.0375 | 0.0133
O=c1[nH]c(=O)n(C2CC(O)C(CO)O2)cc1Br (stereo not drawn) [Bromodeoxyuridine (BrdU)] | 0.823 | 0.962 | 0.859 | 0.64
Cc1nc(-c2cccnc2)sc1C(=O)Nc1ccccc1-c1cn2c(CN3CCOCC3)csc2n1 | 0.821 | 0.932 | 0.858 | 0.78
O=C(Nc1ccccc1-c1cn2c(CN3CCNCC3)csc2n1)c1cnc2ccccc2n1 | 0.608 | 0.845 | 0.0197 | 0.00961

Compound | fractional viability [1] | fractional viability [2] | fractional viability [3] | fractional viability [4]
Cn1c2ccccc2c2c3c(c4c5ccccc5n(CCC#N)c4c21)CNC3=O | 0.64 | 1.01 | 0.671 | 0.79
Cn1cncc1[C@@](N)(c1ccc(Cl)cc1)c1ccc2c(c1)c(-c1cccc(Cl)c1)cc(=O)n2C [Tipifarnib] | 0.472 | 0.64 | 0.272 | 0.366
Cc1nnc(C(C)C)n1C1C[C@H]2CC[C@@H](C1)N2CC[C@H](NC(=O)C1CCC(F)(F)CC1)c1ccccc1 (stereo in doubt) [Maraviroc] | 0.973 | 1.15 | 0.873 | 1.03
Cc1cc(-c2ncc(CC(=O)Nc3ccc(-c4cnccn4)cn3)cc2C)ccn1 | 0.863 | 1.1 | 0.665 | 0.746
CC(C)c1onc(-c2c(Cl)cccc2Cl)c1COc1ccc(/C=C/c2cccc(C(=O)O)c2)c(Cl)c1 | 0.953 | 1.1 | 0.781 | 1.09
c1ccc(Cn2c(-c3ccc(OC[C@H](C4CCNCC4)n4c(-c5ccccc5)nc5ccccc54)cc3)nc3ccccc32)cc1 [Deltarasin] | 0.887 | 0.966 | 0.0145 | 0.0132
c1cc(-c2cnn3cc(-c4ccc(OCCN5CCCCC5)cc4)cnc23)ccn1 [Dorsomorphin (Compound C)] | 0.845 | 0.916 | 0.552 | 0.503
C/C(=N\NC(=S)N1CCC1)c1ccccn1 | 0.171 | 0.137 | 0.225 | 0.167
Fc1ccc2[nH]ccc2c1-c1nc(N2CCOCC2)c2sc(CN3CCN(CC4CC4)CC3)cc2n1 | 0.883 | 0.947 | 0.634 | 0.711
O=C(NC1CCN(CCCCC2(C(=O)NCC(F)(F)F)c3ccccc3-c3ccccc32)CC1)c1ccccc1-c1ccc(C(F)(F)F)cc1 [Lomitapide Mesylate] | 0.573 | 0.79 | 0.0435 | 0.0328
CC(=O)c1cc2c(o1)C(=O)c1ccccc1C2=O [Napabucasin] | 0.0305 | 0.0196 | 0.018 | 0.0135
O=C(O)c1cc(=O)c2ccccc2o1 [Chromocarb] | 0.948 | 1.07 | 0.923 | 1.05
O=C1c2ccccc2C(=O)c2c1ccc(O)c2O [Alizarin] | 0.834 | 1.1 | 0.8 | 1.06
Cc1ccc(NC(=O)c2cccc(C(C)(C)C#N)c2)cc1Nc1ccc2ncn(C)c(=O)c2c1 | 0.244 | 0.283 | 0.27 | 0.31
CCNC(=O)C#Cc1ccc2c(C(=Nc3ccc(CN(C)C)cc3)c3ccccc3)c(O)[nH]c2c1 | 0.122 | 0.0962 | 0.0494 | 0.0319
CN(C)Cc1cccc(N=C(c2ccccc2)c2c(O)[nH]c3cc(C(=O)N(C)C)ccc23)c1 | 1.01 | 0.843 | 0.588 | 0.574
O=C([C@@H](Cc1cccc(C(F)(F)F)c1)NS(=O)(=O)c1cc(F)c2c(c1)CCNC2)N1CCCC1 | 0.927 | 1.04 | 0.863 | 0.888
CC(C)CCNC(=O)[C@H](CC(C)C)NC(=O)[C@H]1O[C@@H]1C(=O)O [Loxistatin Acid (E-64C)] | 0.865 | 0.938 | 0.959 | 0.802
CCCCC(=O)N(Cc1ccc(-c2ccccc2-c2nnn[nH]2)cc1)[C@H](C(=O)O)C(C)C.CCOC(=O)[C@H](C)C[C@@H](Cc1ccc(-c2ccccc2)cc1)NC(=O)CCC(=O)O | 0.864 | 0.941 | 0.769 | 0.732
CN1CCN(S(=O)(=O)c2ccc(-c3cnc(N)c(C(=O)Nc4cccnc4)n3)cc2)CC1 | 0.731 | 1.08 | 0.346 | 0.474
O=C(O)C(Cc1ccccc1[N+](=O)[O-])=NNc1nc(-c2ccc(Cl)c(Cl)c2)cs1 (mixture of isomers) | 0.727 | 0.775 | 0.717 | 0.573
